Data as given in PubChem BioAssay (NCI).
“And” between values parts separate entries of the source, which are not always exact repeats. Equal entries are not always repeated. This is part of a sample that, as a whole, favours compounds with a hit. Of some 83,000 tested, about 20% had one in any assay.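 In brief: 96-well plates, 48 h treatment, single concentration, percent growth endpoint.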 The source made the active and inactive calls. The calls were made as follows: active = growth percent below 10; inactive = the rest.

Experiments:
Experiment in all cases: NCI-60 one-dose screen, 48 h (100 = growth as untreated, 0 = no growth, -100 = all killed)
Conditions in all cases: 10 µM unless noted
HCT-15 colon = tested on: HCT-15 colon
HT29 colon = tested on: HT29 colon
SNB-75 CNS = tested on: SNB-75 CNS
SNB-19 CNS = tested on: SNB-19 CNS
U251 CNS = tested on: U251 CNS
PC-3 prostate = tested on: PC-3 prostate
SK-MEL-5 melanoma = tested on: SK-MEL-5 melanoma
UACC-62 melanoma = tested on: UACC-62 melanoma
LOX IMVI melanoma = tested on: LOX IMVI melanoma
SK-MEL-28 melanoma = tested on: SK-MEL-28 melanoma

Measured: growth

C=C(C)[C@@H]1CC[C@]2(C(=O)N3CCN(C)CC3)CC[C@]3(C)[C@H](CC[C@@H]4[C@@]5(C)CC(CCCNC(C)=O)(CCCNC(C)=O)[C@H](OC(C)=O)C(C)(C)[C@@H]5CC[C@]43C)[C@@H]12
inactive: HCT-15 colon 86.8% | HT29 colon 83% | SNB-75 CNS 89.2% | SNB-19 CNS 99% | U251 CNS 98.2% | PC-3 prostate 74.9% | SK-MEL-5 melanoma 91.5% | UACC-62 melanoma 99.3% | LOX IMVI melanoma 97.8% | SK-MEL-28 melanoma 103%

NC1=CC(=O)c2cccnc2C1=O
active: SNB-75 CNS -81.2% | SNB-19 CNS 6.26% | U251 CNS -82% | SK-MEL-5 melanoma -97.8% | UACC-62 melanoma -90.5% | LOX IMVI melanoma -74.3% | SK-MEL-28 melanoma -73.7%
inactive: HCT-15 colon 19.9% | HT29 colon 54.8% | PC-3 prostate 15.4%

C=C1C(=O)O[C@@H]2[C@H]3[C@H](COC(C)=O)[C@@H](OC(C)=O)C[C@H]3C(=C)[C@@H](O)C[C@@H]12
inactive: HCT-15 colon 91.5% | HT29 colon 89.6% | SNB-75 CNS 74.8% | SNB-19 CNS 93.7% | U251 CNS 89.9% | PC-3 prostate 88.9% | SK-MEL-5 melanoma 89.2% | UACC-62 melanoma 85% | LOX IMVI melanoma 93% | SK-MEL-28 melanoma 106%

COc1ccc(Nc2nn3c(SCC(=O)c4ccc(C)cc4)nnc3s2)cc1
inactive: HCT-15 colon 105% | HT29 colon 105% | SNB-75 CNS 95.7% | SNB-19 CNS 98.8% | U251 CNS 106% | PC-3 prostate 85.5% | SK-MEL-5 melanoma 95.4% | UACC-62 melanoma 83.7% | LOX IMVI melanoma 95.9% | SK-MEL-28 melanoma 109%

[2H]C([2H])([2H])Oc1cccc(/C=C/C(=O)/C=C(/C=C/c2cccc(OC([2H])([2H])[2H])c2OC([2H])([2H])[2H])OB(F)F)c1OC([2H])([2H])[2H]
inactive: HCT-15 colon 58.3% | HT29 colon 86.3% | SNB-75 CNS 55.2% | SNB-19 CNS 89.1% | U251 CNS 58.8% | PC-3 prostate 74.3% | SK-MEL-5 melanoma 98.6% | UACC-62 melanoma 66.6% | LOX IMVI melanoma 54.6% | SK-MEL-28 melanoma 88.5%

COc1cc(CO)cc2cc3ccccc3nc12
inactive: HCT-15 colon 106% | HT29 colon 103% | SNB-75 CNS 74.7% | SNB-19 CNS 97.1% | U251 CNS 99.2% | PC-3 prostate 104% | SK-MEL-5 melanoma 105% | UACC-62 melanoma 98.7% | LOX IMVI melanoma 100% | SK-MEL-28 melanoma 113%

O=C(CCCCCCCCC(=O)N/N=C\c1ccccc1O)N/N=C\c1ccccc1O
inactive: HCT-15 colon 22.1% | HT29 colon 68.4% | SNB-75 CNS 37.5% | SNB-19 CNS 24.1% | U251 CNS 15.2% | PC-3 prostate 31.5% | LOX IMVI melanoma 10.8% | SK-MEL-28 melanoma 35.6%
active: SK-MEL-5 melanoma -59.8% | UACC-62 melanoma -7.2%

O=C(CCl)n1nnnc1Cc1ccccc1
inactive: HCT-15 colon 102% | HT29 colon 95.6% | SNB-75 CNS 84.9% | SNB-19 CNS 96.4% | U251 CNS 90.3% | PC-3 prostate 94.7% | SK-MEL-5 melanoma 109% | UACC-62 melanoma 89.5% | LOX IMVI melanoma 87% | SK-MEL-28 melanoma 110%

Cn1cc(-c2nonc2-c2cn(C)c3ccc(Br)cc23)c2ccccc21
inactive: HCT-15 colon 26.1% | SNB-19 CNS 27.6% | U251 CNS 23.3% | PC-3 prostate 32% | SK-MEL-5 melanoma 37.2% | UACC-62 melanoma 21.8% | LOX IMVI melanoma 31.2% | SK-MEL-28 melanoma 55.9%
active: HT29 colon 9.17% | SNB-75 CNS -0.37%

O=C(c1cccc(Br)c1)N1CCN(c2ccnc3cc(Cl)ccc23)CC1
inactive: HCT-15 colon 90.3% | HT29 colon 81.7% | SNB-75 CNS 117% | SNB-19 CNS 85.1% | U251 CNS 78.2% | PC-3 prostate 79% | SK-MEL-5 melanoma 82.2% | UACC-62 melanoma 70.1% | LOX IMVI melanoma 102% | SK-MEL-28 melanoma 95.7%

CCCCC#Cc1c(/C=C(\CCCC)SCC)n(C)c(=O)[nH]c1=O
inactive: HCT-15 colon 89.8% | HT29 colon 92.6% | SNB-75 CNS 90.1% | SNB-19 CNS 107% | U251 CNS 117% | PC-3 prostate 94.1% | SK-MEL-5 melanoma 99% | UACC-62 melanoma 90.4% | LOX IMVI melanoma 96.6% | SK-MEL-28 melanoma 118%

CCOC(=O)c1ccc(Nc2ncnc3c2cnn3-c2cccc(F)c2)cc1
inactive: HCT-15 colon 102% | HT29 colon 103% | SNB-75 CNS 82.1% | SNB-19 CNS 96.9% | U251 CNS 98% | PC-3 prostate 97.3% | SK-MEL-5 melanoma 101% | UACC-62 melanoma 92.6% | LOX IMVI melanoma 93.2% | SK-MEL-28 melanoma 110%

C[N+]1=C(/C=C\C=C\c2ccccc2)C(C)(C)c2ccccc21
inactive: HCT-15 colon 14.2% | HT29 colon 12.3% | SNB-75 CNS 81.8% | SNB-19 CNS 27.4% | U251 CNS 14% | PC-3 prostate 30.7% | LOX IMVI melanoma 12.6%
active: SK-MEL-5 melanoma -39.7% | UACC-62 melanoma -16.1% | SK-MEL-28 melanoma -35.5%

Fc1ccccc1-c1cnn2cc(-c3ccccc3)cnc12
inactive: HCT-15 colon 90.5% | HT29 colon 105% | SNB-75 CNS 81.7% | SNB-19 CNS 94.1% | U251 CNS 98.9% | PC-3 prostate 88.5% | SK-MEL-5 melanoma 101% | UACC-62 melanoma 91.5% | LOX IMVI melanoma 98.7% | SK-MEL-28 melanoma 113%

O=Nc1ccc(NO)c2ccccc12
inactive: HCT-15 colon 99.5% and 95.7% | HT29 colon 106% and 35.3% | SNB-75 CNS 95.8% and 90.8% | SNB-19 CNS 118% and 99% | U251 CNS 101% and 79% | PC-3 prostate 81.9% and 36.4% | SK-MEL-5 melanoma 94.1% and 81.3% | UACC-62 melanoma 95.9% and 61.9% | LOX IMVI melanoma 102% and 17.4% | SK-MEL-28 melanoma 113% and 94.6%

O=C(NNc1ccccc1)c1ccccc1
inactive: HCT-15 colon 47.7% and 40.7% | HT29 colon 85.5% and 84.8% | SNB-75 CNS 70.6% and 87.6% | SNB-19 CNS 95% and 99.3% | U251 CNS 90.8% | PC-3 prostate 75.1% and 53.8% | SK-MEL-5 melanoma 98.8% and 100% | UACC-62 melanoma 29.6% and 30.9% | LOX IMVI melanoma 58.4% and 52.7% | SK-MEL-28 melanoma 89.8% and 108%

N#Cc1c(N)nnn1Cc1cc(=O)oc2ccc(O)cc12
inactive: HCT-15 colon 110% | HT29 colon 102% | SNB-75 CNS 100% | SNB-19 CNS 102% | U251 CNS 103% | PC-3 prostate 97.3% | SK-MEL-5 melanoma 97.9% | UACC-62 melanoma 99.9% | LOX IMVI melanoma 102% | SK-MEL-28 melanoma 112%

Fc1ccc(NC(c2ccc(F)cc2)C2CCN(CCCCc3ccccc3)CC2)cc1 (stereo not given)
inactive: HCT-15 colon 29.3% | SNB-75 CNS 63.4% | SNB-19 CNS 50% | U251 CNS 16.6% | PC-3 prostate 35% | UACC-62 melanoma 26% | LOX IMVI melanoma 11.3% | SK-MEL-28 melanoma 60.1%
active: HT29 colon 3.89% | SK-MEL-5 melanoma -3.5%

COc1cc(Nc2nc3ccccc3cc2C(=O)Nc2ccc(F)c(F)c2)cc(OC)c1OC
inactive: HCT-15 colon 13.5% | HT29 colon 28.5% | SNB-75 CNS 45.4% | SNB-19 CNS 25.3% | U251 CNS 19.1% | PC-3 prostate 10.7% | SK-MEL-5 melanoma 13.8% | UACC-62 melanoma 12.9% | LOX IMVI melanoma 17.6% | SK-MEL-28 melanoma 35.7%

COc1c(O)c(O)cc2c3c(oc12)CC(c1ccc2c(c1)OCO2)CC3=O (stereo not given)
inactive: HCT-15 colon 42.1% | HT29 colon 93.4% | SNB-75 CNS 84.5% | SNB-19 CNS 77.8% | U251 CNS 76.2% | PC-3 prostate 76.1% | SK-MEL-5 melanoma 31.4% | LOX IMVI melanoma 25.3% | SK-MEL-28 melanoma 47%
active: UACC-62 melanoma 4.1%

CC1=CC=C(NC(=O)/C=C/c2ccccc2)CC1Nc1nccc(-c2cccnc2)n1 (stereo not given)
active: SNB-75 CNS 8.46% | SK-MEL-5 melanoma -42.9%
inactive: HCT-15 colon 14.6% | HT29 colon 13.6% | SNB-19 CNS 66.8% | U251 CNS 38.1% | PC-3 prostate 25.2% | UACC-62 melanoma 37.9% | LOX IMVI melanoma 41.3% | SK-MEL-28 melanoma 35.3%

[Cu+].[NH-][C@H]1C[N-]C(=O)[C@H]([C@H]2CCN=C(N)N2)[N-]C(=O)/C(=C\NC(N)=O)[N-]C(=O)[C@H](CNC(=O)C[C@@H](N)CCCN)[N-]C(=O)[C@H](CO)[N-]C1=O
inactive: HCT-15 colon 100% | HT29 colon 104% | SNB-75 CNS 88.2% | SNB-19 CNS 103% | U251 CNS 101% | PC-3 prostate 96% | SK-MEL-5 melanoma 109% | UACC-62 melanoma 92.1% | LOX IMVI melanoma 98.7% | SK-MEL-28 melanoma 110%

C[C@]12CCc3c(ccc4cc(O)ccc34)[C@@H]1C[C@H](O)[C@@H]2O
inactive: HCT-15 colon 108% | HT29 colon 102% | SNB-75 CNS 116% | SNB-19 CNS 95% | U251 CNS 101% | PC-3 prostate 78.5% | SK-MEL-5 melanoma 102% | UACC-62 melanoma 88.6% | LOX IMVI melanoma 93.3% | SK-MEL-28 melanoma 110%

CCOC(=O)C(=Cc1ccc(C#N)cc1)C(=O)OCC
active: HCT-15 colon -21% | HT29 colon -39.7% | LOX IMVI melanoma -54.9% | SK-MEL-28 melanoma -17.7%
inactive: SNB-75 CNS 42.9% | SNB-19 CNS 65.2% | U251 CNS 50.3% | PC-3 prostate 33.3% | SK-MEL-5 melanoma 59.6% | UACC-62 melanoma 10.6%

CCOc1nc(-c2ccccc2)cc2c(O)c(C(=O)N/N=C/c3ccc(N(C)C)cc3)[nH]c(=O)c12
inactive: HCT-15 colon 117% | HT29 colon 145% | SNB-75 CNS 124% | SNB-19 CNS 133% | U251 CNS 94.7% | PC-3 prostate 88.9% | SK-MEL-5 melanoma 105% | UACC-62 melanoma 98.2% | LOX IMVI melanoma 97.8% | SK-MEL-28 melanoma 98.5%
